Growth data for seven compounds are collected here from PubChem BioAssay (NCI).

Some test systems named below: DU-145 prostate; K-562 leukemia; MALME-3M melanoma; MDA-MB-231 breast; RXF 393 renal; SF-268 CNS; SF-295 CNS; SF-539 CNS; UACC-257 melanoma; M14 melanoma; HCT-15 colon; HT29 colon; SNB-75 CNS; SNB-19 CNS; U251 CNS; PC-3 prostate; SK-MEL-5 melanoma; UACC-62 melanoma; LOX IMVI melanoma; SK-MEL-28 melanoma.
Holding throughout (assay): NCI-60 one-dose screen, 48 h (100 = growth as untreated, 0 = no growth, -100 = all killed)
Common to all, as to conditions: 10 µM unless noted

Compounds without any hit were thinned out: in the full panel of roughly 83,000, 20% have a hit.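 In brief: 96-well plates, 48 h treatment, single concentration, percent growth endpoint.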 Unmarked numbers belong to inactive results. The source made the active and inactive calls. How the source made its calls: active means growth percent below 10; inactive means the rest.

With `CC(=O)OC[C@]12CC[C@@H]([C@@H](C)c3nnc(-c4ccncc4)o3)[C@@H]1[C@H]1CC[C@@H]3[C@@]4(C)CC[C@H](OC(C)=O)C(C)(C)[C@@H]4CC[C@@]3(C)[C@]1(C)CC2`, the growth was 102% with DU-145 prostate; 46.4% in the experiment with K-562 leukemia; 99.7% with MALME-3M melanoma; 76.3% in the experiment with MDA-MB-231 breast; 104% with RXF 393 renal; 92% in the experiment with SF-268 CNS. The growth in the experiment on SF-295 CNS was 74.9%; in the experiment on SF-539 CNS it was 94.2%; in the experiment on UACC-257 melanoma, 75.3%; in the experiment on M14 melanoma, 91%; in the experiment with HCT-15 colon, 77.5%; in the experiment with HT29 colon, 63.8%. Besides, the growth in the experiment on SNB-75 CNS was 103%; in the experiment on SNB-19 CNS, 82.7%; with U251 CNS it was 64.1%; with PC-3 prostate, 33.5%; with SK-MEL-5 melanoma, 74.3%; in the experiment on UACC-62 melanoma, 58.2%. Also, the growth is 77.2% in the experiment with LOX IMVI melanoma and 92.8% in the experiment with SK-MEL-28 melanoma.

As for `CCOC(=O)C#Cc1c(C(=O)OCC)nnn1Cc1ccc(C(F)(F)F)cc1`, the growth is 60.5% in the experiment on DU-145 prostate; 3.87% (active) in the experiment with K-562 leukemia; 74.4% in the experiment with MALME-3M melanoma; 88.1% in the experiment on MDA-MB-231 breast; -7.11% (active) with RXF 393 renal; 86.6% in the experiment on SF-268 CNS. The growth in the experiment with SF-295 CNS is 94.8%; in the experiment on SF-539 CNS it was 43.3%; in the experiment with UACC-257 melanoma, 74.2%; with M14 melanoma it was 30.5%; in the experiment with HCT-15 colon, -16.9% (active); with HT29 colon, 5.09% (active). Besides, the growth in the experiment on SNB-75 CNS is 62.3%; in the experiment on SNB-19 CNS, 85.5%; in the experiment on U251 CNS, 93.7%; with PC-3 prostate, 64.5%; with SK-MEL-5 melanoma, 95.2%; in the experiment with UACC-62 melanoma it was 80%. The growth in the experiment on LOX IMVI melanoma was -68.3% (active); in the experiment with SK-MEL-28 melanoma it was 89.7%.

In the case of `O=C(N/N=C\c1ccccc1S(=O)(=O)O)N/N=C/c1ccccc1S(=O)(=O)O`, the growth was 106% in the experiment with DU-145 prostate; 97.9% in the experiment with K-562 leukemia; 105% in the experiment on MALME-3M melanoma; 102% in the experiment on MDA-MB-231 breast; 112% with RXF 393 renal; 102% with SF-268 CNS. The growth in the experiment with SF-295 CNS is 101%; in the experiment with SF-539 CNS it was 111%; with UACC-257 melanoma, 93.2%; in the experiment on M14 melanoma, 102%; in the experiment with HCT-15 colon, 104%; in the experiment on HT29 colon it was 105%. The growth with SNB-75 CNS is 95.5%; in the experiment with SNB-19 CNS, 99.8%; with U251 CNS it was 99.9%; with PC-3 prostate, 96.3%; in the experiment with SK-MEL-5 melanoma it was 106%; in the experiment on UACC-62 melanoma it was 98.1%. Further, the growth is 102% with LOX IMVI melanoma and 101% in the experiment on SK-MEL-28 melanoma.

With `CCn1cc(CNc2ccc(C(=O)Nc3cc4cc(OC)c(OC)cc4c(C)n3)cc2)cn1`, the growth in the experiment with DU-145 prostate is 67.2%; with K-562 leukemia, 30.8%; in the experiment with MALME-3M melanoma, 54.6%; in the experiment with MDA-MB-231 breast, 79.6%; in the experiment on RXF 393 renal, 80.4%; in the experiment on SF-268 CNS it was 60.6%. The growth in the experiment with SF-295 CNS was 60.4%; in the experiment with SF-539 CNS, 70.5%; in the experiment on UACC-257 melanoma, 56.2%; in the experiment with M14 melanoma, 48.8%; with HCT-15 colon it was 26.3%; with HT29 colon, 56.6%. For the same compound, the growth was 65.2% in the experiment on SNB-75 CNS; 84.1% with SNB-19 CNS; 65.2% with U251 CNS; 15.3% in the experiment on PC-3 prostate; 10.3% with SK-MEL-5 melanoma; 33.5% in the experiment with UACC-62 melanoma. Besides, the growth in the experiment on LOX IMVI melanoma was 46.1%; with SK-MEL-28 melanoma, 70.5%.

Regarding `CC1(C)CC[C@]23CC[C@]4(C)[C@H](CC[C@@H]5[C@@]6(C)C/C(=C/c7ccncc7)C(=O)C(C)(C)[C@@H]6CC[C@]54C)[C@H]2[C@H]1OC3`, the growth was 82.1% in the experiment on DU-145 prostate; 69.9% with K-562 leukemia; 87.9% with MALME-3M melanoma; 65.5% in the experiment with MDA-MB-231 breast; 88.4% with RXF 393 renal; 78.1% in the experiment with SF-268 CNS. The growth is 90.9% in the experiment with SF-295 CNS; 58.7% with SF-539 CNS; 85.5% in the experiment on UACC-257 melanoma; 96.6% in the experiment with M14 melanoma; 73.4% with HCT-15 colon; 43.9% in the experiment with HT29 colon. Also, the growth in the experiment with SNB-75 CNS is 61.4%; in the experiment on SNB-19 CNS it was 83.4%; in the experiment on U251 CNS it was 70%; in the experiment with PC-3 prostate, 51%; in the experiment with SK-MEL-5 melanoma it was 78.8%; in the experiment on UACC-62 melanoma, 90.5%. For the same compound, the growth in the experiment with LOX IMVI melanoma was 73.1%; in the experiment on SK-MEL-28 melanoma, 76%.

For the compound `CN(C)CCCC1(c2ccc(F)cc2)OCc2cc(-c3ccc4cc[nH]c4c3)ccc21` (stereo not given), the growth is 35.7% with DU-145 prostate; -20.1% (active) in the experiment on K-562 leukemia; 11% in the experiment with MALME-3M melanoma; 16% in the experiment with MDA-MB-231 breast; 45.8% in the experiment on RXF 393 renal; 54% in the experiment with SF-268 CNS. In addition, the growth is 74.5% in the experiment on SF-295 CNS; 67.8% in the experiment with SF-539 CNS; 79.1% in the experiment on UACC-257 melanoma; -56.8% (active) with M14 melanoma; 25.8% in the experiment on HCT-15 colon; 4.73% (active) with HT29 colon. Further, the growth in the experiment on SNB-75 CNS was 33.8%; in the experiment on SNB-19 CNS, 69.2%; in the experiment on U251 CNS, 17.5%; with PC-3 prostate it was 43.5%; in the experiment on SK-MEL-5 melanoma, 56.6%; with UACC-62 melanoma, 56.9%. For the same compound, the figures for the growth in the experiment on LOX IMVI melanoma and in the experiment with SK-MEL-28 melanoma were -83.4% (active) and 64.1%, respectively.

With `NC(=O)c1cnc(Nc2cccc(N)c2)nc1NCCCNC(=O)C1CCC1`, the growth in the experiment on DU-145 prostate is 75.9%; in the experiment with K-562 leukemia, 52%; with MALME-3M melanoma, 80.3%; in the experiment on MDA-MB-231 breast, 50.1%; with RXF 393 renal, 21.4%; with SF-268 CNS, 76.2%. Besides, the growth in the experiment with SF-295 CNS was 69.3%; in the experiment on SF-539 CNS, 5.4% (active); in the experiment with UACC-257 melanoma, 107%; in the experiment with M14 melanoma it was 55.4%; with HCT-15 colon, 101%; in the experiment with HT29 colon, 92.9%. Also, the growth in the experiment on SNB-75 CNS is 53.8%; in the experiment on SNB-19 CNS, 82.8%; with U251 CNS, 64.8%; with PC-3 prostate, 72.4%; with SK-MEL-5 melanoma, 84.6%; with UACC-62 melanoma, 70%. Besides, the growth in the experiment on LOX IMVI melanoma was 68.7%; in the experiment with SK-MEL-28 melanoma, 92%.
